{"source": "ChEMBL document CHEMBL4513216", "about": "“Probing the Open Global Health Chemical Diversity Library for Multistage-Active Starting Points for Next-Generation Antimalarials” (ACS Infect Dis, 2020)", "note": "Out of some 69,000 compounds screened, about 8,600 (12%) showed an effect of 50% or more. The full list was thinned out, with strong results kept by preference."}
{"test_system": "Plasmodium berghei", "experiment": "Screen against P. berghei liver stage (PbLuc), transformed with Luciferase, at 10uM", "format": "functional, HepG2", "settings": "tested at 10 uM", "units": {"INHIBITION": "%"}}
{"smiles": "Cc1nc(CNC2CCN(Cc3ccccc3)C2)sc1C", "note": "(stereo not given)", "INHIBITION": 47.9}
{"smiles": "COc1ccccc1-c1nc(C(=O)N2CCOCC2)n2ccncc12", "INHIBITION": 32.5}
{"smiles": "Cc1nc(CNC(=O)NCC(O)c2ccc(F)cc2)cs1", "note": "(stereo not given)", "INHIBITION": 33.8}
{"smiles": "COc1ccccc1C1(O)CCCN(C(=O)c2ccnn2C(C)C)C1", "note": "(stereo not given)", "INHIBITION": -24.4}
{"smiles": "CN1CCC2(CC1)CN(CC1CC1)CC21CCNC1=O", "note": "(stereo not given)", "INHIBITION": 22.3}
{"smiles": "Cc1cc(N2CCOCC2)nc(N(C)CCO)c1C#N", "INHIBITION": 12.3}
{"smiles": "CN(Cc1cccc(OC(F)(F)F)c1)C(=O)Cc1ccon1", "INHIBITION": 19.5}
{"smiles": "CN(C)c1ccc(C(=O)NCc2ccc(N3CCOCC3)cc2)cn1", "INHIBITION": 12}
{"smiles": "CSc1ccc(C(C(=O)O)N2CCC(C(=O)N3CCCC3)CC2)cc1", "note": "(stereo not given)", "INHIBITION": 43.9}
{"smiles": "O=C(CNCCn1cccn1)NCC1(c2ccccc2)CCCC1", "INHIBITION": -23.9}
{"smiles": "CC(=O)N1CCC(Cc2nccnc2-c2ccnn2C)CC1", "INHIBITION": 4.41}
{"smiles": "CC(C)C(=O)NCc1ccc(N2CCCC2)nc1", "INHIBITION": -24.2}
{"smiles": "Cc1ccc(C(=O)N(C)CCOc2ccccc2F)c(=O)[nH]1", "INHIBITION": -10.3}
{"smiles": "Cc1ccc(CN2CCCn3nnc(COCC4CC4)c3C2)s1", "INHIBITION": 23.3}
{"smiles": "O=C(c1cccc(CNS(=O)(=O)c2ccc(F)cc2)c1)N1CCCC1", "INHIBITION": 15.6}
{"smiles": "c1ccc2c(N3CCCCC3Cn3cccn3)ncnc2c1", "note": "(stereo not given)", "INHIBITION": 11.575}
{"smiles": "O=S(=O)(c1cccs1)N1CCCn2cnc(CN3CCCC3)c2C1", "INHIBITION": -11.9}
{"smiles": "COc1ccc(C)nc1NC(=O)Cc1c(C)nn(C)c1C", "INHIBITION": 41.6}
{"smiles": "FC(F)(F)c1ccc2nc([C@H]3CCN(C4CCOCC4)C3)[nH]c2c1", "INHIBITION": 53}
{"smiles": "NC(=O)CCn1cc(CNCCCc2ccccc2O)c2ccccc21", "INHIBITION": 88.5}
{"smiles": "COc1ccc(OCCN2CCN(Cc3nccn3C)CC2)cc1", "INHIBITION": 14.1}
{"smiles": "O=C(O)CCc1cc2n(n1)CCCN(C(=O)c1cc3ccccc3s1)C2", "INHIBITION": 67.9}
{"smiles": "CN1CCN(CC2(O)CCN(C(=O)CCc3ccccc3F)C2)CC1", "note": "(stereo not given)", "INHIBITION": 16.705}
{"smiles": "CSCCCNc1ncnc2cccc(F)c12", "INHIBITION": 56.7}
{"smiles": "Cc1cnn(C2CN(CCOc3cccc(C#N)c3)C2)c1", "INHIBITION": 69.9}
{"smiles": "Cc1cc(NCCNc2ccc(C#N)cn2)nc(C)n1", "INHIBITION": -14.1}
{"smiles": "c1coc(CNc2ncc3c(n2)C2(CCNC2)COC3)c1", "note": "(stereo not given)", "INHIBITION": 29.8}
{"smiles": "O=C(C1CCOCC1)N1C[C@H]2CCC[C@@]2(COc2ccccn2)C1", "INHIBITION": 13.6}
{"smiles": "COc1ccccc1C1CC(=O)Nc2nc(N3CCCCC3)sc21", "note": "(stereo not given)", "INHIBITION": 15.1}
{"smiles": "Cc1cncc(NC(=O)c2ccc(CN3CC[C@H](O)C3)cc2)c1", "INHIBITION": 87.5}
{"smiles": "CCc1ccc(CN2CCN(c3ncc(Cl)cn3)CC2)nc1", "INHIBITION": 50.1}
{"smiles": "Fc1ccc(CNCc2cc(Br)c3c(c2)OCO3)cc1", "INHIBITION": 78}
{"smiles": "CCOc1cccc(C(=O)NCCC(=O)Nc2ccncc2)c1", "INHIBITION": 46.6}
{"smiles": "O=C(Cc1n[nH]c(-c2cncc(Br)c2)n1)NCc1ccccn1", "INHIBITION": 22.5}
{"smiles": "Cc1nc(CCN(C)C(=O)CN2C(=O)OC[C@@H]2c2ccccc2)no1", "INHIBITION": 44.3}
{"smiles": "CC(C)[C@@H]1CN(C(=O)c2ccc3c(c2)CCCO3)C[C@H]1NS(C)(=O)=O", "INHIBITION": 71.1}
{"smiles": "CCS(=O)(=O)c1ccccc1N1CCC(NC(=O)C(C)C)CC1", "INHIBITION": -25.8}
{"smiles": "Cc1cc(CNC(=O)C2CC(=O)N(CCN(C)C)C2)cc(C)n1", "note": "(stereo not given)", "INHIBITION": 16.5}
{"smiles": "CCc1noc(C)c1C(=O)N1CCCC1Cn1cccn1", "note": "(stereo not given)", "INHIBITION": 45.7}
{"smiles": "c1ccc(CN2C[C@@H]3CC[C@H]2CN(Cc2nnc(C4CC4)o2)C3)cc1", "INHIBITION": 45.4}
{"smiles": "O=c1cc2c(nn1CN1CCN(c3ccccc3)CC1)CCC2", "INHIBITION": 16.6}
{"smiles": "Cc1cnn(CCNCC(=O)Nc2ccc(Br)cn2)c1", "INHIBITION": -37.7}
{"smiles": "CC(O)CN1CCN(Cc2coc(-c3ccc(Cl)cc3)n2)CC1", "note": "(stereo not given)", "INHIBITION": 47.1}
{"smiles": "COc1ccc2c(c1)CCCN2C(=O)CN1CCOC(C)C1", "note": "(stereo not given)", "INHIBITION": 50.9}
{"smiles": "Cc1cc(C(=O)N2CCc3c(CN(C)C)nn(C)c3C2)[nH]n1", "INHIBITION": 13.7}
{"smiles": "CSCC(C)N(C)S(=O)(=O)c1ccc(Cl)cc1C#N", "note": "(stereo not given)", "INHIBITION": 50.8}
{"smiles": "Cc1cnccc1CNCc1ccc(OC23CCCN(CC2)C3)cc1", "note": "(stereo not given)", "INHIBITION": 21.525}
{"smiles": "CNC(=O)[C@@H]1CN(C(=O)C2CCC2)C[C@H]1c1ccnc(N2CCCC2)n1", "INHIBITION": -33.3}
{"smiles": "COc1nn(C)c2c1CCCN(C(=O)c1ccc[nH]1)C2", "INHIBITION": -15.7}
{"smiles": "CS(=O)(=O)N1CCC(Oc2ccc(C(=O)N3CCSCC3)cc2Cl)CC1", "INHIBITION": 63.3}
{"smiles": "N#CCCN(C(=O)CN1CCCC1c1ccsc1)c1ccccc1", "note": "(stereo not given)", "INHIBITION": -2.95}
{"smiles": "CC(c1ccccn1)N(C)Cc1cc2cc3c(cc2[nH]c1=O)OCO3", "note": "(stereo not given)", "INHIBITION": 21.8}
{"smiles": "COc1cc(CNCc2ccc(C(C)O)cc2)cc2c1OCO2", "note": "(stereo not given)", "INHIBITION": 49.3}
{"smiles": "O=C(COCC1CCCO1)N1CCCN(Cc2ccccc2F)CC1", "note": "(stereo not given)", "INHIBITION": 53}
{"smiles": "NS(=O)(=O)c1cc(C(=O)N2CCCC(n3ccnc3)C2)cs1", "note": "(stereo not given)", "INHIBITION": 29.4}
{"smiles": "Cc1cc(C(=O)NCc2ccc(N3CCCC(C(N)=O)C3)cc2)on1", "note": "(stereo not given)", "INHIBITION": 15.3}
{"smiles": "CS(=O)(=O)NCCCNc1ccc(C(F)(F)F)cc1C#N", "INHIBITION": 72.6}
{"smiles": "COC(=O)C1CCCN1C(=O)c1ccc(-n2nc(C)cc2C)cc1", "note": "(stereo not given)", "INHIBITION": -16.8}
{"smiles": "COCC1c2c(cnn2C)CCN1C(=O)c1cccn1C", "note": "(stereo not given)", "INHIBITION": 46.6}
{"smiles": "COc1ccc(C(=O)NCCCn2ccnc2)c(OC)n1", "INHIBITION": 26.6}
{"smiles": "Cc1nc(C(=O)N(C)C)nn1-c1ccccc1C(C)C", "INHIBITION": 30.8}
{"smiles": "Cc1ncc2c(n1)CCCC2NC(=O)c1cnn(Cc2ccccc2)c1", "note": "(stereo not given)", "INHIBITION": 26.4}
{"smiles": "Cc1ccc(CN(CCCn2ccnc2)Cc2c[nH]cn2)s1", "INHIBITION": 41.5}
{"smiles": "O=C(CN1C(=O)CCC1=O)NCc1cc(C2CC2)n(C2CCCC2)n1", "INHIBITION": 13.9}
{"smiles": "Cc1cnc2c(c1NCc1ccncc1)c(=O)n(C)c(=O)n2C", "INHIBITION": -14.6}
